# Source: ChEMBL document CHEMBL1961873, “Compounds: GSK PKIS; Assays: Nanosyn kinase panel” (2012)
# Key:
# [1] = target: Sphingosine kinase 1 (Homo sapiens) (UniProt Q9NYA1); details: at 1 µM;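 also: mean SPHK1 inhibition value reported from the GSK PKIS kinase panel screen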
# [2] = target: T1, Sphingosine kinase 2 (Homo sapiens) (UniProt Q9NRA0); details: at 0.1 µM
# T1 sequence (whole entry): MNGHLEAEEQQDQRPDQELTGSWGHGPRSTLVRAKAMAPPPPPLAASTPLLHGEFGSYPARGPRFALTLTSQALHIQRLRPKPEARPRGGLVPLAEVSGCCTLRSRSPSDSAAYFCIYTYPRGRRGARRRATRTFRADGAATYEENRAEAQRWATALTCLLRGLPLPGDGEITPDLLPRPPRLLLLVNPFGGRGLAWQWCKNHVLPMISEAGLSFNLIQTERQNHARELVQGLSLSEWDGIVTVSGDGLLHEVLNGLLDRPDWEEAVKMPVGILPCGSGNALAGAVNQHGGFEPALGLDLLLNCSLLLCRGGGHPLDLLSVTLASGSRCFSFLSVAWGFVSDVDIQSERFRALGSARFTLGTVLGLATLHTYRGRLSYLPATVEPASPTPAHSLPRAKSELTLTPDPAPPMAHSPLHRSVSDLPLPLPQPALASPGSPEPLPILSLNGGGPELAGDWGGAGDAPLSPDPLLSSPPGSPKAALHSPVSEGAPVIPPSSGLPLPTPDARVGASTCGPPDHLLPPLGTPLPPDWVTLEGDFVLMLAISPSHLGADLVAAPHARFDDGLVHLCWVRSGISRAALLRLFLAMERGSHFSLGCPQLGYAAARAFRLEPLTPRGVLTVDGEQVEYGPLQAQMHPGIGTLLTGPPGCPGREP
# [3] = target: T1, Sphingosine kinase 2 (Homo sapiens); details: at 1 µM
# [4] = target: Casein kinase II subunit alpha (Homo sapiens) (UniProt P68400); details: at 0.1 µM
# [5] = target: Casein kinase II subunit alpha (Homo sapiens) (UniProt P68400); details: at 1 µM
# [6] = target: T2, Inhibitor of nuclear factor kappa-B kinase subunit alpha (Homo sapiens) (UniProt O15111); details: at 0.1 µM
# T2 sequence (whole entry): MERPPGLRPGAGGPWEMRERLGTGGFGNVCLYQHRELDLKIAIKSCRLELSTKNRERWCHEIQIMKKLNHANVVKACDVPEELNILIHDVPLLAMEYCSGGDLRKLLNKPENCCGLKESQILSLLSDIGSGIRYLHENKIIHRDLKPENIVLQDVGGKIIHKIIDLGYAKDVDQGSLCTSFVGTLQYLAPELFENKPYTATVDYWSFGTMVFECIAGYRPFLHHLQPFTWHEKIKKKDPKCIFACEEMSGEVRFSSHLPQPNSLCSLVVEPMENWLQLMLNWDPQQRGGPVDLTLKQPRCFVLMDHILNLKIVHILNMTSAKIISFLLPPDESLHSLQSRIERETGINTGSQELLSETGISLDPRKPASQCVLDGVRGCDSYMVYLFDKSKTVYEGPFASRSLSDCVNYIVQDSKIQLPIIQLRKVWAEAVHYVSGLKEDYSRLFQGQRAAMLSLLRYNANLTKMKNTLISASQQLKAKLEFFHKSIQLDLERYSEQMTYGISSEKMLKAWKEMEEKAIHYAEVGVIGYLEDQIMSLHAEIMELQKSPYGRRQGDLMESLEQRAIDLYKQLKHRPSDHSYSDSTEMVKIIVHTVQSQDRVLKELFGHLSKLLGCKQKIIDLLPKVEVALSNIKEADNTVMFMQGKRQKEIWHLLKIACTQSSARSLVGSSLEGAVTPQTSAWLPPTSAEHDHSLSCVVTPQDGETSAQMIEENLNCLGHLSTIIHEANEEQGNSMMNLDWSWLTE
# [7] = target: T2, Inhibitor of nuclear factor kappa-B kinase subunit alpha (Homo sapiens); details: at 1 µM
# [8] = target: T3, Inhibitor of nuclear factor kappa-B kinase subunit beta (Homo sapiens) (UniProt O14920); details: at 0.1 µM
# T3 sequence (whole entry): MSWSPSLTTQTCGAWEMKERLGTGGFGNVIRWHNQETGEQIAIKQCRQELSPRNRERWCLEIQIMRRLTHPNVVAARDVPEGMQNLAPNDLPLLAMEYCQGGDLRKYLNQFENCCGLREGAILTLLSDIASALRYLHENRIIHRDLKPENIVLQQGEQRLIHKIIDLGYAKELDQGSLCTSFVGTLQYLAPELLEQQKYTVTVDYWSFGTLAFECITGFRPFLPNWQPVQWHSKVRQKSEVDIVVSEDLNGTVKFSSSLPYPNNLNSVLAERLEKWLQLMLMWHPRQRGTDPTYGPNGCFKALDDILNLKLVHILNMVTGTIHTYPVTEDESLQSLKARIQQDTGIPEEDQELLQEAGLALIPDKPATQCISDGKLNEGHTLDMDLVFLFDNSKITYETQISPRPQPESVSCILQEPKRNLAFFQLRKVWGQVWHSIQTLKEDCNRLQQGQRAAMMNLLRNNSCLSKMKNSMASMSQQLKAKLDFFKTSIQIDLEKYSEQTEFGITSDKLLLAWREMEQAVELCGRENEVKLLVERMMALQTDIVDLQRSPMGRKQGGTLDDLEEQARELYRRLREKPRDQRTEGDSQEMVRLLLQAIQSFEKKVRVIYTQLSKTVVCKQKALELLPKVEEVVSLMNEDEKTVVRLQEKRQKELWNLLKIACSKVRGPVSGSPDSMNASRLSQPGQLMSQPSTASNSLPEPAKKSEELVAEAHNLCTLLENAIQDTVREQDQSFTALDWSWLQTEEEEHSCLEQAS
# [9] = target: T3, Inhibitor of nuclear factor kappa-B kinase subunit beta (Homo sapiens); details: at 1 µM
# [10] = target: T4, Inhibitor of nuclear factor kappa-B kinase subunit epsilon (Homo sapiens) (UniProt Q14164); details: at 0.1 µM
# T4 sequence (whole entry): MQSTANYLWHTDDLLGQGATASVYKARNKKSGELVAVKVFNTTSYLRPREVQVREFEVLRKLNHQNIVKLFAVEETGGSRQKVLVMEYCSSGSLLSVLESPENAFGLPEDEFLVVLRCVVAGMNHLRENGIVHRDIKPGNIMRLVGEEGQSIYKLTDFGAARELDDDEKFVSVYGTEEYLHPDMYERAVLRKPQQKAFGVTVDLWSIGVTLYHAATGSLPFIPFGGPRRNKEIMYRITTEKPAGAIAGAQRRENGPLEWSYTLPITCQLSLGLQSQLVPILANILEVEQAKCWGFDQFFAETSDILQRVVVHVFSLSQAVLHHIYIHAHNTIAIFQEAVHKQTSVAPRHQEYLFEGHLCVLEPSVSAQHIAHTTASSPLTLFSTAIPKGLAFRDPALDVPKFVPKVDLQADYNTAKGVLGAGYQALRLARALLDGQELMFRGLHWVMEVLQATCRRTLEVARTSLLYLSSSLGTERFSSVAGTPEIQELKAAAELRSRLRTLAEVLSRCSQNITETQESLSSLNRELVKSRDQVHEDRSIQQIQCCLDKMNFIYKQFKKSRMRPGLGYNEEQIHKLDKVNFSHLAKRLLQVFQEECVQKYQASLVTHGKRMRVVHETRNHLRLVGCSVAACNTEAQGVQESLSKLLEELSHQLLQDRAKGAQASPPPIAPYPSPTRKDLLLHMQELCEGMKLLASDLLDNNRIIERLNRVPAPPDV
# [11] = target: T4, Inhibitor of nuclear factor kappa-B kinase subunit epsilon (Homo sapiens); details: at 1 µM
# [12] = target: T5, Serine/threonine-protein kinase Nek1 (Homo sapiens) (UniProt Q96PY6); details: at 0.1 µM
# T5 sequence (whole entry): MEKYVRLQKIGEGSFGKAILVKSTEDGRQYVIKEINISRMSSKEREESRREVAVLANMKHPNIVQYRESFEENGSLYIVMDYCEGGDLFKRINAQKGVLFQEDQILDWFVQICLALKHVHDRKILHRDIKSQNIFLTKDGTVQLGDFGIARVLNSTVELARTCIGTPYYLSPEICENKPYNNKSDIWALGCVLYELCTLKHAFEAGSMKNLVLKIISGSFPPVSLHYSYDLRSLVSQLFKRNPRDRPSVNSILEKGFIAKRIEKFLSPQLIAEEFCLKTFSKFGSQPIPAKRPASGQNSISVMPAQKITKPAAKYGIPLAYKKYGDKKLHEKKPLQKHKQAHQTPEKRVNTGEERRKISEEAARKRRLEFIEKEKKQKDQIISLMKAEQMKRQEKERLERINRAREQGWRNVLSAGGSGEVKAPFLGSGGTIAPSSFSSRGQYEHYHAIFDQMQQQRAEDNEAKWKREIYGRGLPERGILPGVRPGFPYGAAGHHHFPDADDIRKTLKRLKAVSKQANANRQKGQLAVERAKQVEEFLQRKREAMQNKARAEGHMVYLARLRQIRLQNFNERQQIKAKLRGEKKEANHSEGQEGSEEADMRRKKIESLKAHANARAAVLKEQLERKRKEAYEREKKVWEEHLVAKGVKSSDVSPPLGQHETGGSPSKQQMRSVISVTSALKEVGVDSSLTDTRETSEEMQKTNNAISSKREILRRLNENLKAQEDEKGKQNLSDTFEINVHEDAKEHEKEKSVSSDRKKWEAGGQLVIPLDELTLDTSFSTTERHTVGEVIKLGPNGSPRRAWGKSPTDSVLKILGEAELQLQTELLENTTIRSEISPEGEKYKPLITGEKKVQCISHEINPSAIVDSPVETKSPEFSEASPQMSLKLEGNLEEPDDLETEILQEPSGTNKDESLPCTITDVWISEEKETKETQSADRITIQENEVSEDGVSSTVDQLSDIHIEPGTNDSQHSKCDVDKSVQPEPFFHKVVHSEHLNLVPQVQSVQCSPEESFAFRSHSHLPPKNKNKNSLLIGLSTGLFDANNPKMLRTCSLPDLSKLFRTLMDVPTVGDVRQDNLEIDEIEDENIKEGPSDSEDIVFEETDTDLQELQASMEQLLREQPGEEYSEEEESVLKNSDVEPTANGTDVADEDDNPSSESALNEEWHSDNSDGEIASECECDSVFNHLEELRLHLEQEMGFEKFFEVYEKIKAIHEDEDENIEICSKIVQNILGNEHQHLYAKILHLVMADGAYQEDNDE
# [13] = target: T5, Serine/threonine-protein kinase Nek1 (Homo sapiens); details: at 1 µM
# [14] = target: T6, Serine/threonine-protein kinase Nek2 (Homo sapiens) (UniProt P51955); details: at 0.1 µM
# T6 sequence (whole entry): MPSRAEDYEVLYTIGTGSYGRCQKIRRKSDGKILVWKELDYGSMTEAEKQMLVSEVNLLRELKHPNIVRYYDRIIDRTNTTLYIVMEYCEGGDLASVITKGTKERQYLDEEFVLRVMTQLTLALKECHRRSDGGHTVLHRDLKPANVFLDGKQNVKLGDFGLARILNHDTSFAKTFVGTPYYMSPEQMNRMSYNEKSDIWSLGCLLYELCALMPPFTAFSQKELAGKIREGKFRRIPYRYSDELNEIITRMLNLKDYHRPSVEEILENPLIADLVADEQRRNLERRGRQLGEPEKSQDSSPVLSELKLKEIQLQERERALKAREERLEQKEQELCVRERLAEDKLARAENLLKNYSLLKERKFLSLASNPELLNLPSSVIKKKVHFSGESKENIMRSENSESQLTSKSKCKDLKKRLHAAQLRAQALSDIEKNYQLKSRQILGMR
# [15] = target: T6, Serine/threonine-protein kinase Nek2 (Homo sapiens); details: at 1 µM
# [16] = target: Serine/threonine-protein kinase Nek6 (Homo sapiens) (UniProt Q9HC98); details: at 0.1 µM
# [17] = target: Serine/threonine-protein kinase Nek6 (Homo sapiens) (UniProt Q9HC98); details: at 1 µM
# [18] = target: Serine/threonine-protein kinase Nek7 (Homo sapiens) (UniProt Q8TDX7); details: at 0.1 µM
# [19] = target: Serine/threonine-protein kinase Nek7 (Homo sapiens) (UniProt Q8TDX7); details: at 1 µM
# [20] = target: T7, Serine/threonine-protein kinase Nek9 (Homo sapiens) (UniProt Q8TD19); details: at 0.1 µM;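 also: reported value is the mean percent inhibition of NEK9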
# T7 sequence (whole entry): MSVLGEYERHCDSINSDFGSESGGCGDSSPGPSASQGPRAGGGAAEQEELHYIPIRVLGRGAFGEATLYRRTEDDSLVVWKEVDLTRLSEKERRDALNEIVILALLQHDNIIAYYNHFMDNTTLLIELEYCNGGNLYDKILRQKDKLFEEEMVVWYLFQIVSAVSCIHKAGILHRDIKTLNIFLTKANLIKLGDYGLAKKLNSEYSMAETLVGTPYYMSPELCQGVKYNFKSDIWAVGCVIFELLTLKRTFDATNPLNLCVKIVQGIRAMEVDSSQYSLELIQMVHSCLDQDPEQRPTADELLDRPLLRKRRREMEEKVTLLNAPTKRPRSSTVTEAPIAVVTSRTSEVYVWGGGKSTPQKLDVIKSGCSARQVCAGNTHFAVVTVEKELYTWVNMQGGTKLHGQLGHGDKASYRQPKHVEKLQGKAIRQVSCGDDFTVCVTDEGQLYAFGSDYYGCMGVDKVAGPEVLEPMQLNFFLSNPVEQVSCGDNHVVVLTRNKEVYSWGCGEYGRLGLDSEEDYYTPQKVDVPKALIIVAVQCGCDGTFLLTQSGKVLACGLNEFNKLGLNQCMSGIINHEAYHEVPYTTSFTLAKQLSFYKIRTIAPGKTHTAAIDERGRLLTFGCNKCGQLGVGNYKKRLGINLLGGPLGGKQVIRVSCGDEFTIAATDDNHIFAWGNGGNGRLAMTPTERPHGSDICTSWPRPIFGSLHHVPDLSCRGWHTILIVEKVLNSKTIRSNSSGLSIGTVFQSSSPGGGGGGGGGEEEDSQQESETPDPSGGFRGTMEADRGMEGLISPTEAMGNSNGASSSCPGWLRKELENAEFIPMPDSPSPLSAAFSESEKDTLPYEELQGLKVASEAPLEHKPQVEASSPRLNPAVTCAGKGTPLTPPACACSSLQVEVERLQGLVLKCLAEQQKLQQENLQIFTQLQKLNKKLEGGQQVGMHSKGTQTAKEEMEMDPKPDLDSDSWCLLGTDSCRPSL
# Sequence of Casein kinase II subunit alpha (Homo sapiens) (P68400 whole entry, looked up): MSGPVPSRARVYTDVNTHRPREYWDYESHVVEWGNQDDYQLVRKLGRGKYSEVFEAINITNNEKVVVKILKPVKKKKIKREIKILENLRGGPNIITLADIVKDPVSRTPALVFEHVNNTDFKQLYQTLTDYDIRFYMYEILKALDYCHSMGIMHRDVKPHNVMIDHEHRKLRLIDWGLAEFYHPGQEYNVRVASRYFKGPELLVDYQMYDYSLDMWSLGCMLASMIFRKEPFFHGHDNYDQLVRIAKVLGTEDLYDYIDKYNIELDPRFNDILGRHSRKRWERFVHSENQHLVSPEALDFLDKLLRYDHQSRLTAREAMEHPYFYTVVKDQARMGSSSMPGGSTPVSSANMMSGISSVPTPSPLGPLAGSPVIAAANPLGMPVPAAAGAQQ
# Sequence of Serine/threonine-protein kinase Nek6 (Homo sapiens) (Q9HC98 whole entry): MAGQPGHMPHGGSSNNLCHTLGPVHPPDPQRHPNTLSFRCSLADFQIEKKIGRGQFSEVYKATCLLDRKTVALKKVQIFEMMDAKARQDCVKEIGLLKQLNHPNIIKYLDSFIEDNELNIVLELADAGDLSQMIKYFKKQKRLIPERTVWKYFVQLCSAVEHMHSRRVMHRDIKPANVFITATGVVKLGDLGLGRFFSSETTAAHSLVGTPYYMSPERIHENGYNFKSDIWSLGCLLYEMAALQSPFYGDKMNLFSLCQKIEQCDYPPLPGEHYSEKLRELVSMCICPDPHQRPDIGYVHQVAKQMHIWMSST
# Sequence of Serine/threonine-protein kinase Nek7 (Homo sapiens) (Q8TDX7 whole entry, looked up): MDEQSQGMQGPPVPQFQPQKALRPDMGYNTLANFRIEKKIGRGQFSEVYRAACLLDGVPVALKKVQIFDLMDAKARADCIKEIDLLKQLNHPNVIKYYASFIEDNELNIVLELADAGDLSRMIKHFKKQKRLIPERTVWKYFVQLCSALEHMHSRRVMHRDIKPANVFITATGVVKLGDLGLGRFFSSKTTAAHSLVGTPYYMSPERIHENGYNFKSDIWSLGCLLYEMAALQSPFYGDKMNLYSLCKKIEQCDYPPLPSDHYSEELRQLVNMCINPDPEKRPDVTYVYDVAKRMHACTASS
# Sequence of Sphingosine kinase 1 (Homo sapiens) (Q9NYA1 whole entry): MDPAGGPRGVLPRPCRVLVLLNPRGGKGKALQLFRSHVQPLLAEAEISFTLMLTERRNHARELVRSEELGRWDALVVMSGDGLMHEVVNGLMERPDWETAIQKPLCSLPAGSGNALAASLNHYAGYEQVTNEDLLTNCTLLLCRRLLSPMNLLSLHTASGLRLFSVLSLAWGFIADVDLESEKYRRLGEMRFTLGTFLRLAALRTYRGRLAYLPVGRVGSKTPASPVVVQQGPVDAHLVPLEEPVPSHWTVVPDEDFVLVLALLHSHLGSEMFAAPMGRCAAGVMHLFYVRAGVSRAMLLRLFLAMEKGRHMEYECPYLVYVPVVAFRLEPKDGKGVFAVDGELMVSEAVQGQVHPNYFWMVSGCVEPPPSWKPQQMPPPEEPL
smiles,measurement,setting,value
Cc1ccc(NC(=O)CC2CC2)cc1-c1ccc(C(=O)NCC2CC2)cc1,inhibition,[1],-1.09%
same,inhibition,[2],0.51%
same,inhibition,[3],-0.13%
same,inhibition,[4],4.55%
same,inhibition,[5],8.23%
same,inhibition,[6],0.25%
same,inhibition,[7],1.31%
same,inhibition,[8],3.09%
same,inhibition,[9],3.67%
same,inhibition,[10],4.09%
same,inhibition,[11],3.27%
same,inhibition,[12],2.27%
same,inhibition,[13],3.32%
same,inhibition,[14],3.73%
same,inhibition,[15],3.66%
same,inhibition,[16],2.7%
same,inhibition,[17],0.33%
same,inhibition,[18],4.87%
same,inhibition,[19],4.36%
same,inhibition,[20],5.37%
